A number with no mark means an inactive call.
How the values were obtained:
Details in all cases: 60 µM; 5 days; temperature: 20 °C
Meloidogyne hapla J2 = assay: proportion of mobile M. hapla J2 relative to DMSO control (fraction of DMSO control); higher = more viable, less nematicidal, active = 0.7 or less
Procedure, shortened: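 Two biological replicates were run and averaged, each on 96-well plates in which about 25 M. hapla J2 sat in distilled water per well. Compound was pinned in to give 60 µM final and 0.6% v/v DMSO, and the sealed plates were shaken at 200 rpm and 20 °C for 5 days before 2 µL 1 M NaOH was added. Mobility was scored microscopically and divided by the mean from the plate's DMSO-only wells, of which there were eight.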

Ditylenchus dipsaci = assay: proportion of mobile D. dipsaci (mixed stage) relative to DMSO control (fraction of DMSO control); higher = more viable, less nematicidal, active = 0.86 or less; extreme values may be limits of the assay
Procedure, shortened: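 The worms, D. dipsaci raised on pea plants in Gamborg B-5 agar, were recovered through a filter funnel into water. Each well of a 96-well plate then held about 20 of them in distilled water plus pinned compound at 60 µM final (0.6% v/v DMSO), and the sealed plates were shaken at 200 rpm at 20 °C for 5 days. Following addition of 2 µL 1 M NaOH, mobile worms were counted by microscopy, and mobility was expressed against DMSO controls as the average of two biological replicates.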

[1] = system: Caenorhabditis elegans dauer (daf-2(e1370)); assay: proportion of mobile C. elegans dauer larvae relative to DMSO control (fraction of DMSO control); higher = more viable, less nematicidal, active = 0.63 or less; extreme values may be limits of the assay
Procedure, shortened: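 Synchronized C. elegans larvae were kept for 48 h at 25 °C on MYOB plates seeded with E. coli OP50 to induce dauer formation, and roughly 20 dauers were transferred into each well of a 96-well plate containing liquid NGM. Compound was pinned in to a final concentration of 60 µM with 0.6% v/v DMSO, and the sealed plates were shaken at 200 rpm for 5 days at 20 °C. The fraction of mobile worms was scored under a dissection microscope against DMSO-only wells and averaged across two biological replicates.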

| SMILES | proportion of mobile M. hapla J2 (Meloidogyne hapla J2) | proportion of mobile D. dipsaci (Ditylenchus dipsaci) | proportion of mobile C. elegans dauer larvae [1] |
| --- | --- | --- | --- |
| Cc1cccc(-c2noc(-c3cc(Cl)ccc3Cl)n2)c1 | 1.08 | 1 | – |
| CCOc1ccc(-c2nc(-c3ccc(Cl)cc3)no2)cc1 | 1 | 1 | – |
| N#Cc1ccc(OCc2nc(-c3ccc(Br)o3)no2)cc1 | 1.06 | 1 | – |
| COc1ccccc1NC(=O)CSc1nnc(-c2ccc(Cl)cc2)o1 | 0.902 | 1 | – |
| O=C(CSc1nnc(-c2ccc(Br)cc2)o1)N1CCCCCC1 | – | 1 | 1 |
| COc1ccc(Cl)cc1-c1nnc(SCC(=O)Nc2nccs2)o1 | – | 1 | 1 |
| CC1CCN(C(=O)CSc2nnc(-c3cccc(Cl)c3)o2)CC1 | – | 1 | 1 |
| COc1ccc(-c2noc(COc3ccc(Cl)cc3C)n2)cc1 | – | 1 | 1 |
| CCOc1nc(C)ccc1-c1noc(-c2cccc(C)c2)n1 | – | 1 | 1 |
| O=C(Nc1ccc(-c2noc(-c3ccc(Cl)cc3)n2)cc1)c1ccco1 | – | 1 | 1 |
| Clc1ccc(CSc2nnc(-c3ccccc3)o2)c(Cl)c1 | – | 1 | – |
| CCc1ccc(OCc2nc(-c3cccnc3)no2)cc1 | – | 1 | 0.436 (active) |
| Cc1ccc(-c2nnc(SCc3c(C)cc(C)cc3C)o2)cc1 | – | 1 | 1 |
| Cc1ccccc1CSc1nnc(-c2ccco2)o1 | – | 1 | 0.5 (active) |
| Cc1ccc(NC(=O)CSc2nnc(-c3ccncc3)o2)cc1Cl | – | 1 | 1 |
| N#Cc1ccc(CSc2nnc(-c3ccncc3)o2)cc1 | – | 1 | – |

| SMILES | proportion of mobile M. hapla J2 (Meloidogyne hapla J2) | proportion of mobile D. dipsaci (Ditylenchus dipsaci) | proportion of mobile C. elegans dauer larvae [1] |
| --- | --- | --- | --- |
| COc1ccc(-c2nnc(SCC(=O)Nc3ccc(C(C)C)cc3)o2)cc1 | – | 1 | 1 |
| Cc1ccc(OCc2nc(-c3ccc(Cl)cc3)no2)cc1C | – | 1 | – |
| COc1ccc(-c2noc(-c3ccc(C)c(C)c3)n2)cc1 | – | 1 | 1 |
| COc1ccccc1NC(=O)CSc1nnc(-c2cccc3ccccc23)o1 | – | 1 | – |
| Brc1cccc(-c2noc(-c3ccc4c(c3)OCO4)n2)c1 | – | 1 | – |
| COc1ccc(-c2noc(-c3ccc(Cl)cc3Cl)n2)cc1 | – | 1 | – |
| c1ccc(CSc2nnc(-c3ccccc3)o2)cc1 | – | 0.864 | 1 |
| Clc1ccccc1-c1noc(-c2ccccc2Cl)n1 | – | 1 | – |
| Cc1ccc(NC(=O)CSc2nnc(-c3ccco3)o2)cc1Cl | – | 0.5 (active) | – |
| N#Cc1ccccc1CSc1nnc(-c2ccncc2)o1 | – | 1 | 1 |
| Cc1ccc(-c2nnc(SCC(=O)Nc3ccc(Br)c(C)c3C)o2)cc1 | – | 1 | 1 |
| O=C(CSc1nnc(-c2cccc(F)c2)o1)Nc1ccccc1C(=O)c1ccccc1 | – | 1 | 1 |
| CCc1ccc(OCc2nc(-c3ccccn3)no2)cc1 | – | 1 | – |
| Cc1ccccc1-c1nc(-c2ccc3c(c2)OCO3)no1 | – | 0.933 | 1 |
| c1cncc(-c2noc(COc3cccc4ccccc34)n2)c1 | – | 1 | 1 |
| COc1ccc(-c2noc(CSc3nc4cc(C)ccc4[nH]3)n2)cc1 | – | 1 | – |

— the supplement of paper PMC11219838
